Source: PubChem
An excerpt weighted towards active compounds, which were near 19% of everything screened.
TDP1 block – inhibitors of human tyrosyl-DNA phosphodiesterase TDP1; recombinant TDP1, AlphaScreen DNA substrate cleavage; hit rate 0.28% among 350,000; AID 485290; Potency, µM (series often up to 130 µM), without a hit: at the highest dose activity change, negative = inhibition, usual class: inhibitors; Q9NUW8; further: potency means the concentration at half of the fitted maximal effect; nearly all actives have a fitted effect of over 40% in size
Target sequence (Q9NUW8 whole entry, looked up): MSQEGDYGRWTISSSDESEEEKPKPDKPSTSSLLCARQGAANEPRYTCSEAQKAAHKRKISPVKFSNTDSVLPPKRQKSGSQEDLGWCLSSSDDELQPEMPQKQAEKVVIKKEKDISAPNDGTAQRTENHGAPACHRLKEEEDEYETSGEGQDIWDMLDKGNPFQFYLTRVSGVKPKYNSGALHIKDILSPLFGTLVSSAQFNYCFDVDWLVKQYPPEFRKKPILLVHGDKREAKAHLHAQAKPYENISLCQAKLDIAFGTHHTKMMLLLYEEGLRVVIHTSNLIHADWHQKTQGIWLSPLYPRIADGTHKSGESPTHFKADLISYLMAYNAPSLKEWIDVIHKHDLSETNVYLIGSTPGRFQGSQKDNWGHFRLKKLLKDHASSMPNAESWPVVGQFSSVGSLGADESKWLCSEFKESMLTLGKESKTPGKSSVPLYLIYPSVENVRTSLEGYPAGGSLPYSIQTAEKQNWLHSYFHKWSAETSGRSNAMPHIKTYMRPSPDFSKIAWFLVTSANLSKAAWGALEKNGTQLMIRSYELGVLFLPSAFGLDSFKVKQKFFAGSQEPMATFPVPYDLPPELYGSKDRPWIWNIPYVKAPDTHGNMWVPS
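Tdp1 1 nM final; 15 min RT w/ cpd; substrate 15 nM, 5 min; beads 10 ug/ml, 10 min; AlphaScreen read. Neg ctrl: no enzyme.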
IL1B secr inh – inflammasome signaling inhibition, IL-1 beta readout; hit rate 4.7% among 360,000; AID 743279; THP-1 LPS/ATP IL-1B secretion, AlphaLISA, 16 h; hits give low values; activity change, % at 57.5 µM; in the data active means activity change below about -50%; inconclusive means mostly about -30% to -49%
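Secreted IL-1B measured by AlphaLISA bead assay after 16 h compound exposure of THP-1 cells; compounds (final up to 57.5 uM) added 1 h before LPS (250 ng/mL) and ATP (1.25 mM) stimulation; lower signal means less secretion.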
Giardia kill – kills Giardia lamblia | Giardia lamblia trophozoite viability | activity change, % at 7.66 µM, hits read low | hit rate 0.15% among 340,000 | AID 540267; in the data active means activity change below about -80%; inconclusive means between about -30% and that limit;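 further: parasites exposed to compound for two days anaerobically before the ATP read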
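Each well holds 100 Giardia trophozoites and compound. After two days (48 hrs) at 37 deg C in anaerobic conditions, ATP is quantified by luminescence.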
TDP1 cell noCPT – qHTS for Inhibitors of human tyrosyl-DNA phosphodiesterase 1 (TDP1): qHTS in cells in absence of CPT; DT40 Tdp1-/- hTDP1 cells, no CPT, ATP luminescence, 48 h; Potency, µM (highest dose often 46.2 µM), for inactives: at the top dose activity change, negative = growth inhibition, hits mostly inhibitors; hit rate 15% among 420,000; AID 686978, 2013; further: potency means the concentration at half of the fitted maximal effect; nearly all actives have a fitted effect of over 55% in size
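DT40 Tdp1-/-;hTDP1 cells, no CPT (DMSO vehicle only), 400 cells/well; compounds pin-transferred; ≥48 hr, 37 °C; CellTiter-Glo 30 min RT dark, luminescence read.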
DT40 TDP1 CPT – DT40-hTDP1 cell growth loss with CPT; chicken DT40 Tdp1-/-;hTDP1 cells + 20 nM CPT, ATP luminescence, 48 h; Potency, µM (titrated, usually from 46.2 µM), for the others: at the top dose activity change, negative = growth inhibition, most hits filed as inhibitors; AID 686979; hit rate 12% among 420,000; further: potency means the concentration at half of the fitted maximal effect; nearly all actives have a fitted effect of over 55% in size
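Chicken DT40 Tdp1-/- cells complemented with human TDP1, 400 cells/well, exposed to compounds plus 20 nM camptothecin for at least 48 h at 37 C; viability read as ATP content by CellTiter-Glo luminescence.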
ELG1 DNA repair – ELG1-dependent DNA repair inhibition. HEK293T ELG1-luciferase reporter, luminescence, 16 h; DNA damage induced by 5-fluorouridine. Potency, µM (top dose mostly 46.1 µM), without a hit: at the top dose activity change, negative = inhibition, hits mostly inhibitors. hit rate 2.3% among 330,000. AID 504467; further: potency means the concentration at half of the fitted maximal effect; nearly all actives have a fitted effect of over 55% in size
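Luminescence from the luciferase reporter, measured 30 min after ONE-Glo reagent at room temperature, was the read-out. Beforehand, 2,000 cells per well were exposed for 16 hr at 37 °C to 5-fluorouridine together with compound or vehicle.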
* = called active by the depositor; u = inconclusive; x = not tested or not shown; [ ] = remark or other dose. Unless noted, the call rests on the fitted dose curve; in most records, active means well fitted curve in the direction sought with a large enough effect; inconclusive means small, poorly fitted or top-dose-only effect, or another doubt; inactive means no such curve, though single readings can be large; an effect the other way counts as inactive or inconclusive. On the % scale 0 is the no-effect control and ±100 the full control effect.

SMILES	TDP1 block	IL1B secr inh	Giardia kill	TDP1 cell noCPT	DT40 TDP1 CPT	ELG1 DNA repair
COc1ccc(-c2[nH]ncc2CN2CCOc3c(cc(-c4cccc(OC)n4)cc3OC)C2)cc1	x	x	x	-28%	5%[9.04 µM]	x
Cc1ccsc1C1C(C#N)=C(N)N(N(C)C)C2=C1C(=O)CC(C)(C)C2 (stereo not given)	5%	-2	30	-1%	7%	-3%
CC1(C)Cc2nc3oc4c(SCC(N)=O)ncnc4c3cc2CO1	x	-10	8	-6%	-2%	2%
CC(Oc1ccc2c3c(c(=O)oc2c1)CCC3)C(=O)NCC1CCC(C(=O)O)CC1 (stereo not given)	x	12	-19	3%	2%	u
N=C(C[C@@H](O)COc1ccccc1-c1ccccc1)N1CCCCC1	12%[56.1 µM]	x	x	3.8µM*	3µM*	x
CCCCCCC(C)n1[nH]c(=O)c2c(C)cc(C)nc21 (stereo not given)	x	45	3	-26%	u	u
Cc1ccc(S(=O)(=O)N2CCN(Cc3cc(=O)n4ccccc4n3)CC2)cc1C	0%	-11	24	-14%	-6%	-5%
[O-][n+]1onc2c1CCC(=N/O)/C2=N\Nc1ccccc1	6%	x	x	x	x	u
O=C1CC(N(O)C2CC(=O)N(Cc3ccccc3)C2=O)C(=O)N1Cc1ccccc1 (stereo not given)	-1%	4	-9	10µM*	21µM*	-5%
CC(c1ccccc1)n1c(-c2cccs2)nc2c(c(=O)c3ccccc3n2C)c1=O (stereo not given)	x	37	13	u	-24%	4%
Cc1c(C(=O)O)oc2c1-c1nn(Cc3ccc(Cl)cc3)cc1CC2	3%	x	x	-9%	12%	x
CCN(CC(=O)Nc1cc(Cl)ccc1-n1cncn1)Cc1nc2ccccc2c(=O)[nH]1	1%	2	2	-20%	-18%	8.2µM*
O=C(CC1C(=O)NCCN1Cc1cccc(F)c1)NCCCCCN1CCOCC1 (stereo not given)	4%	-7	13	-5%	0%	-3%
CCn1c(=O)c2sccc2n2c(CCCC(=O)N3CCN(c4ccccc4OC)CC3)nnc12	0%	x	x	u	u	x
COc1ccc(CCNC(=O)c2ccc3c(c2)NC(=O)C(CSCc2cc(C)ccc2C)N3)cc1OC (stereo not given)	6%	x	x	x	x	17%
Cc1nn(-c2ccccc2)c(C)c1/C=N/n1c(-c2ccc(Cl)cc2)n[nH]c1=S	1%	22	-12	16µM*	u	-10%
O=C(Nc1c(C(=O)N2CCN(c3ccccn3)CC2)oc2ccccc12)c1ccc([N+](=O)[O-])cc1	3%	-18	20	u	23µM*	-7%
O=C(c1ccc2c(=O)n3c(nc2c1)CCCCC3)N1CCN(c2cccc(Cl)c2)CC1	x	-4	-2	23µM*	18µM*	u
COc1ccc(OCC(=O)Sc2ccc(C)cc2)cc1	-7%	-18	0	23µM*	u	-18%
O=C(CCC1N=C2c3ccccc3N=C(SCc3ccc(Cl)cc3)N2C1=O)NC1CCCCC1 (stereo not given)	9%	x	x	13µM*	-86%	x
CCCCCCSc1ccc([C@@H]2[C@H]3C(=O)N(C)C(=O)[C@H]3[C@]3(C(=O)OC)CCCCN23)cc1	-1%	-18	36	u	u	-13%
Cc1ccc(Cl)cc1N1CCN(C(=O)c2cnn(C)c2C2CCN(C(=O)OC(C)(C)C)CC2)CC1	-3%	x	x	5.8µM*	6.5µM*	x
O=C(Nc1ccccc1)C1Cc2c(-c3ccccc3Oc3ccccc3)ccnc2O1 (stereo not given)	x	-57*	x	u	u	x
Cc1ccccc1N1CCN(Cc2ccc(Br)o2)CC1	x	-7	1	-30%	u	3%
CCc1nnc(NC(=O)CCC(=O)N2CCN(Cc3ccc(F)cc3)CC2)s1	0%	22	22	-4%	-26%	1%
SMILES	TDP1 block	IL1B secr inh	Giardia kill	TDP1 cell noCPT	DT40 TDP1 CPT	ELG1 DNA repair
CCOc1ccc(CCN2C(=S)N([C@@H](Cc3ccc(O)cc3)CN3CCC[C@@H]3CN3C(=S)NC[C@@H]3Cc3ccccc3)C[C@@H]2CC(C)C)cc1	x	-17	x	9.2µM*	10µM*	x
CCCS(=O)(=O)N1CCC(C(=O)NCCC(C)C)CC1	-3%	10	-7	-15%	5%	-14%
Fc1ccc(NC(=S)N2CCN(c3ccccn3)CC2)cc1Cl	x	14	-1	-17%	u	x
Clc1ccccc1-c1nnc2sc(-c3ccc4c(c3)OCO4)nn12	6%	-13	-2	u	16µM*	0%
O=C(O)CSCC(=O)N1CCN(c2ncnc3scc(-c4ccccc4)c23)CC1	x	16	-12	3%	1%	14%
Cc1ccc(C(=O)Nc2ncc(Cc3ccccc3)s2)o1	9%	0	u	-10%	-23%	u
COc1ccccc1N1CCN(CCCCCCOc2ccc(F)cc2)CC1	0%	-23	1	21µM*	23µM*	-23%
Cc1cc(C(=O)CCC(=O)N(C)CC(=O)Nc2ccccc2Br)c(C)s1	6%[0.505 µM]	-6	1	-10%	-21%	-9%
COc1ccccc1N(CC(=O)Nc1ccccc1C(=O)N1CCOCC1)S(C)(=O)=O	6%	4	-11	14%	5%	22%
CC1CCCCN1CCCNC(=O)Cn1ncc2c3ccccc3n(Cc3ccccc3)c2c1=O (stereo not given)	5%	x	x	-20%	10%	x
C=CCN(c1ccccc1OC)S(=O)(=O)c1cccc(C(=O)NC2=NCCS2)c1	-3%	-11	-2	23µM*	u	23µM*
Cc1cccc(-n2c(Cc3ccccc3)nnc2SCc2nc(-c3cccs3)no2)c1	2%	x	x	u	u	x
Cc1ccccc1C(=O)NCCCCc1ccccc1	6%	-23	10	-30%	-25%	3%
Cc1cccc(-c2noc(-c3ccc(N4CCN(C)CC4)c([N+](=O)[O-])c3)n2)c1	9%	x	x	23µM*	u	x
Cc1oc2ccc(NS(=O)(=O)c3ccc(C(C)(C)C)cc3)cc2c1C(=O)Nc1ccccc1	2%	u	-21	18µM*	u	u
O=C(CN1C(=O)NC2(CCCc3ccccc32)C1=O)c1ccc(F)c(F)c1 (stereo not given)	1%	7	9	u	0%	10%
O=C(c1ccco1)N1N=C2CCCCCC2C1(O)C(F)(F)F (stereo not given)	0%	21	-15	-22%	17%	0.33µM*
O=C(NC1CCN(Cc2ccc(Cl)c(Cl)c2)CC1)c1ccccc1	x	-19	16	u	21µM*	-22%
CN1CCC(N(C)S(=O)(=O)c2ccc(Cl)cc2)CC1	x	26	3	18%	-1%	8%
